Here are results for twelve sequences from PMC8384837, “Expanding the binding specificity for RNA recognition by a PUF domain”.

Holding throughout (experiment): yeast three-hybrid, YBZ-1, SC-Leu-His + 0.5 mM 3-AT, 4 days
Holding throughout (settings): tags: N-Gal4 AD-HA kept; label: inside an RPR1-promoter hybrid RNA with tandem MS2 sites; ssRNA

One test addresses PUM1 PUF domain R7-GSR (Homo sapiens, UniProt Q14671 828-1176, S1079G;N1080S;E1083R). In short, it runs like this:
(§1)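 Sequencing with Illumina followed PCR amplification of the repeat regions from transformants grown four days on SC-Leu (input) or SC-Leu-His + 0.5 mM 3-AT (selection). The transformants were strain YBZ-1 with a LexA–MS2 coat fusion and a HIS3 reporter, carrying Pumilio-1 PUF domain libraries and matching RNA elements. The interaction score is the log change in variant frequency from input to selection, computed in log2 with a pseudocount of 1 for absent variants.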

The target in the next test is PUM1 PUF domain R7-LER (Homo sapiens, UniProt Q14671 828-1176, S1079L;N1080E;E1083R). In a few lines:
as §1

The next test deals with PUM1 PUF domain R7-RRG (Homo sapiens, UniProt Q14671 828-1176, S1079R;N1080R;E1083G). In a few lines:
as §1

In another test the target is PUM1 PUF domain R1-CFK (Homo sapiens, UniProt Q14671 828-1176, S863C;R864F;Q867K). In a few lines:
as §1

For a further test, the target named is PUM1 PUF domain R1-HRR (Homo sapiens, UniProt Q14671 828-1176, S863H;Q867R). In a few lines: as §1
For another test, the target named is PUM1 PUF domain R1-NGR (Homo sapiens, UniProt Q14671 828-1176, S863N;R864G;Q867R). In a few lines: as §1
Another test concerns the target PUM1 PUF domain R5-KYG (Homo sapiens, UniProt Q14671 828-1176, C1007K;R1008Y;Q1011G). In a few lines:
as §1

The target in the next test is PUM1 PUF domain R5-DFG (Homo sapiens, UniProt Q14671 828-1176, C1007D;R1008F;Q1011G). In short, it runs like this:
as §1

The next test addresses PUM1 PUF domain R1-KRD (Homo sapiens, UniProt Q14671 828-1176, S863K;Q867D). In short, it runs like this: as §1
Another test concerns the target PUM1 PUF domain R5-SNG (Homo sapiens, UniProt Q14671 828-1176, C1007S;R1008N;Q1011G). In a few lines: as §1
The target in another test is T1, PUM1 PUF domain R6-FRE (Homo sapiens, UniProt Q14671 828-1176, N1043F;Y1044R;Q1047E).
T1 sequence: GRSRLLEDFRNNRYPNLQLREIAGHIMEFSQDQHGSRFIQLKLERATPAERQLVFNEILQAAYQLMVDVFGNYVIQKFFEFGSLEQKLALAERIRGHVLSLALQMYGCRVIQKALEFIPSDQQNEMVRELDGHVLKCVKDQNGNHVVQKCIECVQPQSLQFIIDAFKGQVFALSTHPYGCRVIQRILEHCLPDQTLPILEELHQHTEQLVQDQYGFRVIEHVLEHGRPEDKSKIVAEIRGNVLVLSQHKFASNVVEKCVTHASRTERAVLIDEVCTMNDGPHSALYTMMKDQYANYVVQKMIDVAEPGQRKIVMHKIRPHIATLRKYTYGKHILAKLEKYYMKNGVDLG
In short, it runs like this: as §1

For the next test, the target named is PUM1 PUF domain R4-CCM (Homo sapiens, UniProt Q14671 828-1176, N971C;H972C;Q975M). In a few lines: as §1
The target of the next test is PUM1 PUF domain R2-KFG (Homo sapiens, UniProt Q14671 828-1176, N899K;Y900F;Q903G). In short, it runs like this:
as §1

The next test deals with PUM1 PUF domain R4-WGF (Homo sapiens, UniProt Q14671 828-1176, N971W;H972G;Q975F). In a few lines: as §1
Another test addresses PUM1 PUF domain R4-YLL (Homo sapiens, UniProt Q14671 828-1176, N971Y;H972L;Q975L). In a few lines: as §1
The target in a further test is PUM1 PUF domain R4-PWC (Homo sapiens, UniProt Q14671 828-1176, N971P;H972W;Q975C). In short, it runs like this:
as §1

A further test deals with PUM1 PUF domain R8-KWL (Homo sapiens, UniProt Q14671 828-1176, N1122K;Y1123W;Q1126L). In a few lines: as §1
The target of another test is PUM1 PUF domain R3-YCV (Homo sapiens, UniProt Q14671 828-1176, C935Y;R936C;Q939V). In a few lines:
as §1

The target of the next test is PUM1 PUF domain R4-WAT (Homo sapiens, UniProt Q14671 828-1176, N971W;H972A;Q975T). In a few lines:
as §1

The target in the next test is PUM1 PUF domain R4-SMR (Homo sapiens, UniProt Q14671 828-1176, N971S;H972M;Q975R). In a few lines: as §1

PUM1 PUF domain R5-KYG, sequence (Q14671 828-1176 C1007K/R1008Y/Q1011G): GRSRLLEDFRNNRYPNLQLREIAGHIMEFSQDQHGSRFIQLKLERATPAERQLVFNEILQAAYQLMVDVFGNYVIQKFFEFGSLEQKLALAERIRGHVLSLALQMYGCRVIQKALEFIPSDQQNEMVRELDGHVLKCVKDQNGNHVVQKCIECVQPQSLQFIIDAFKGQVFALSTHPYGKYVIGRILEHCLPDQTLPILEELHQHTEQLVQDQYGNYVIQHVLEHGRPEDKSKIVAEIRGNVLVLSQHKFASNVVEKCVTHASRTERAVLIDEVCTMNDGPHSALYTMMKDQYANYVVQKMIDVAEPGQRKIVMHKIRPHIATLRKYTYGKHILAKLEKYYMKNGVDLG

For “GGCUAGAACUAGUGGAUCCCCCGGCGCCCGGCGGCUCGAGCCCGGGUAAGUUUAAAUAGUCUGCAUGCCGCCGGGCGCCAUGCCUGCAGGUCGACUCUAGAAAACAUG”, the binding signal was 4.22 log2 enrichment (interaction score) in the test with PUM1 PUF domain R7-GSR, 3.41 log2 enrichment (interaction score) with PUM1 PUF domain R7-LER and 4.6 log2 enrichment (interaction score) with PUM1 PUF domain R7-RRG.
As for “GGCUAGAACUAGUGGAUCCCCCGGCGCCCGGCGGCUCGAGCCCGGGUAAGUGUAAAUUGUCUGCAUGCCGCCGGGCGCCAUGCCUGCAGGUCGACUCUAGAAAACAUG”, the binding signal with PUM1 PUF domain R1-CFK was 3.31 log2 enrichment (interaction score); in the test with PUM1 PUF domain R1-HRR, 2.71 log2 enrichment (interaction score); with PUM1 PUF domain R1-NGR, 2.32 log2 enrichment (interaction score).
“GGCUAGAACUAGUGGAUCCCCCGGCGCCCGGCGGCUCGAGCCCGGGUAAGUGUCAAUAGUCUGCAUGCCGCCGGGCGCCAUGCCUGCAGGUCGACUCUAGAAAACAUG”: the binding signal in the test with PUM1 PUF domain R5-KYG was 5.55 log2 enrichment (interaction score); with PUM1 PUF domain R5-DFG it was 2 log2 enrichment (interaction score).
Regarding “GGCUAGAACUAGUGGAUCCCCCGGCGCCCGGCGGCUCGAGCCCGGGUAAGUGUAAAUCGUCUGCAUGCCGCCGGGCGCCAUGCCUGCAGGUCGACUCUAGAAAACAUG”, the figures for the binding signal in the test with PUM1 PUF domain R1-KRD, in the test with PUM1 PUF domain R1-HRR and in the test with PUM1 PUF domain R1-NGR were 3.37 log2 enrichment (interaction score), 2.84 log2 enrichment (interaction score) and 4.09 log2 enrichment (interaction score), respectively.
Take “GGCUAGAACUAGUGGAUCCCCCGGCGCCCGGCGGCUCGAGCCCGGGUAAGUGUUAAUAGUCUGCAUGCCGCCGGGCGCCAUGCCUGCAGGUCGACUCUAGAAAACAUG”: the binding signal is 3.2 log2 enrichment (interaction score) in the test with PUM1 PUF domain R5-SNG and 6.17 log2 enrichment (interaction score) with PUM1 PUF domain R5-DFG.
Regarding “GGCUAGAACUAGUGGAUCCCCCGGCGCCCGGCGGCUCGAGCCCGGGUAAGUGUGAAUAGUCUGCAUGCCGCCGGGCGCCAUGCCUGCAGGUCGACUCUAGAAAACAUG”, the binding signal in the test with PUM1 PUF domain R5-KYG is 2.74 log2 enrichment (interaction score).
In the case of “GGCUAGAACUAGUGGAUCCCCCGGCGCCCGGCGGCUCGAGCCCGGGUAAGUGUAAAUAGUCUGCAUGCCGCCGGGCGCCAUGCCUGCAGGUCGACUCUAGAAAACAUG”, the binding signal is 3.3 log2 enrichment (interaction score) with PUM1 PUF domain R6-FRE; 1.07 log2 enrichment (interaction score) with PUM1 PUF domain R4-CCM; 7.86 log2 enrichment (interaction score) with PUM1 PUF domain R2-KFG; 4.73 log2 enrichment (interaction score) with PUM1 PUF domain R4-WGF; 3.77 log2 enrichment (interaction score) with PUM1 PUF domain R5-KYG; 4.38 log2 enrichment (interaction score) with PUM1 PUF domain R4-YLL. Further, the binding signal was 7.51 log2 enrichment (interaction score) with PUM1 PUF domain R4-PWC, 5.16 log2 enrichment (interaction score) in the test with PUM1 PUF domain R8-KWL and 3.79 log2 enrichment (interaction score) with PUM1 PUF domain R5-DFG.
Turning to “GGCUAGAACUAGUGGAUCCCCCGGCGCCCGGCGGCUCGAGCCCGGGUAAGCGUAAAUAGUCUGCAUGCCGCCGGGCGCCAUGCCUGCAGGUCGACUCUAGAAAACAUG”, the binding signal with PUM1 PUF domain R8-KWL is 5.91 log2 enrichment (interaction score).
Take “GGCUAGAACUAGUGGAUCCCCCGGCGCCCGGCGGCUCGAGCCCGGGUAAGUGUAUAUAGUCUGCAUGCCGCCGGGCGCCAUGCCUGCAGGUCGACUCUAGAAAACAUG”: in the test with PUM1 PUF domain R4-CCM, the binding signal was 2.39 log2 enrichment (interaction score).
Consider “GGCUAGAACUAGUGGAUCCCCCGGCGCCCGGCGGCUCGAGCCCGGGUAAGUCUAAAUAGUCUGCAUGCCGCCGGGCGCCAUGCCUGCAGGUCGACUCUAGAAAACAUG”, for which the binding signal with PUM1 PUF domain R7-RRG is 3.12 log2 enrichment (interaction score).
On to “GGCUAGAACUAGUGGAUCCCCCGGCGCCCGGCGGCUCGAGCCCGGGUAAGUGUAAGUAGUCUGCAUGCCGCCGGGCGCCAUGCCUGCAGGUCGACUCUAGAAAACAUG”, for which the binding signal in the test with PUM1 PUF domain R3-YCV was 2.69 log2 enrichment (interaction score).
“GGCUAGAACUAGUGGAUCCCCCGGCGCCCGGCGGCUCGAGCCCGGGUAAGUGUACAUAGUCUGCAUGCCGCCGGGCGCCAUGCCUGCAGGUCGACUCUAGAAAACAUG”: the binding signal is 2.53 log2 enrichment (interaction score) with PUM1 PUF domain R4-WAT and 2.97 log2 enrichment (interaction score) with PUM1 PUF domain R4-SMR.
